Consider eight compounds from PubChem BioAssay (NCI).

Test systems include K-562 leukemia; MALME-3M melanoma; MDA-MB-231 breast; RXF 393 renal; SF-268 CNS; SF-539 CNS; UACC-257 melanoma; M14 melanoma; HCT-15 colon; HT29 colon; SNB-75 CNS; SNB-19 CNS; U251 CNS; PC-3 prostate; SK-MEL-5 melanoma; UACC-62 melanoma; SK-MEL-28 melanoma; SK-MEL-2 melanoma; SF-295 CNS; LOX IMVI melanoma.
Common to all, as to test: NCI-60 one-dose screen, 48 h (100 = growth as untreated, 0 = no growth, -100 = all killed)
Common to all, as to details: 10 µM unless noted

The panel holds about 83,000 compounds, 20% with a hit somewhere; the sample as a whole holds those more often.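 96-well plates, one dose, 48 hours. Percent growth reported; active if below 10.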 A number with no mark means an inactive call. Active and inactive are the calls of the source.

Regarding `N#CCCN(CCO)c1ccccc1`, the growth is 98.3% in the experiment with K-562 leukemia; 96.8% with MALME-3M melanoma; 106% with MDA-MB-231 breast; 105% in the experiment on RXF 393 renal; 111% in the experiment on SF-268 CNS; 104% with SF-539 CNS. Moreover, the growth with UACC-257 melanoma was 99.8%; in the experiment on M14 melanoma, 102%; with HCT-15 colon, 102%; in the experiment on HT29 colon, 93.7%; in the experiment on SNB-75 CNS it was 100%; in the experiment with SNB-19 CNS, 101%. The growth was 101% in the experiment with U251 CNS; 86.7% in the experiment on PC-3 prostate; 99.9% in the experiment on SK-MEL-5 melanoma; 103% with UACC-62 melanoma; 108% in the experiment on SK-MEL-28 melanoma; 101% in the experiment on SK-MEL-2 melanoma.
In the case of `CN(C)c1ccc(/C=C\c2ccnc3ccccc23)cc1`, the growth was 26.8% in the experiment on K-562 leukemia; 84.8% in the experiment with MALME-3M melanoma; 70.3% in the experiment on MDA-MB-231 breast; 92.1% in the experiment with SF-268 CNS; 61.6% with SF-295 CNS; 78.3% in the experiment with SF-539 CNS. Besides, the growth with UACC-257 melanoma is 80.9%; in the experiment on M14 melanoma, 83.9%; with HCT-15 colon, 58.5%; in the experiment on HT29 colon it was 51.7%; with SNB-75 CNS, 40.9%; in the experiment on SNB-19 CNS, 79.9%. For the same compound, the growth with U251 CNS is 73.9%; in the experiment with PC-3 prostate, 67.3%; in the experiment on SK-MEL-5 melanoma, 65.2%; in the experiment with UACC-62 melanoma it was 72.8%; in the experiment with LOX IMVI melanoma, 72.7%; in the experiment with SK-MEL-28 melanoma it was 88.7%. Moreover, in the experiment on SK-MEL-2 melanoma, the growth is 18.7%.
For the compound `O=C(/C=C/c1ccc(O)c(O)c1)N1CCN(c2ccc(Cl)cc2)CC1`, the growth in the experiment on K-562 leukemia was 61.8%; in the experiment with MALME-3M melanoma it was 66.2%; in the experiment with MDA-MB-231 breast, 59.2%; in the experiment with RXF 393 renal it was 58%; in the experiment with SF-268 CNS, 57%; in the experiment with SF-539 CNS, 66.4%. Also, the growth in the experiment with UACC-257 melanoma was 81.8%; in the experiment on M14 melanoma, 67.8%; in the experiment with HCT-15 colon it was 48.5%; in the experiment with HT29 colon, 80.1%; with SNB-19 CNS it was 73.9%; in the experiment with PC-3 prostate it was 61.7%. The growth in the experiment on SK-MEL-5 melanoma was 54.5%; in the experiment on UACC-62 melanoma, 81.3%; in the experiment with SK-MEL-28 melanoma it was 81%.
In the case of `COc1cc(-c2cc(C(=O)Nc3nc4ccccc4s3)nc3cc(-c4ccccc4)nn23)cc(OC)c1OC`, the growth is 53.2% in the experiment on K-562 leukemia; 28.5% in the experiment with MALME-3M melanoma; 66.1% in the experiment with MDA-MB-231 breast; 66.7% with RXF 393 renal; 53% with SF-295 CNS; 4.14% (active) in the experiment with SF-539 CNS. The growth in the experiment on UACC-257 melanoma is 59.1%; in the experiment with M14 melanoma, 26.3%; in the experiment with HT29 colon, 17.4%; in the experiment with SNB-75 CNS, 36.6%; with SNB-19 CNS it was 98.5%; with U251 CNS it was 66.7%. In addition, the growth with SK-MEL-5 melanoma is 35.5%; with UACC-62 melanoma it was 67.8%; with LOX IMVI melanoma it was 27.4%; in the experiment on SK-MEL-28 melanoma, 39.9%; in the experiment on SK-MEL-2 melanoma, 73.7%.
As for `Cc1cc(C(=O)O)c(C)cc1C(=O)O`, the growth was 101% in the experiment on K-562 leukemia; 89.5% in the experiment with MALME-3M melanoma; 114% with MDA-MB-231 breast; 116% in the experiment with RXF 393 renal; 115% with SF-268 CNS; 113% in the experiment on SF-539 CNS. Also, the growth is 104% in the experiment on UACC-257 melanoma; 101% with M14 melanoma; 104% in the experiment on HCT-15 colon; 103% in the experiment on HT29 colon; 97% with SNB-75 CNS; 107% with SNB-19 CNS. Further, the growth in the experiment on U251 CNS was 109%; in the experiment with PC-3 prostate, 92.3%; in the experiment on SK-MEL-5 melanoma, 99.9%; in the experiment with LOX IMVI melanoma it was 103%; in the experiment with SK-MEL-28 melanoma, 108%; with SK-MEL-2 melanoma it was 104%.
On to `Nc1nc(N)c([N+](=O)[O-])c(=O)[nH]1`, for which the growth in the experiment on K-562 leukemia was 108%; in the experiment with MALME-3M melanoma, 118%; in the experiment on MDA-MB-231 breast it was 115%; in the experiment with RXF 393 renal, 114%; with SF-268 CNS it was 115%; with SF-539 CNS, 106%. The growth was 103% in the experiment on UACC-257 melanoma; 106% in the experiment with M14 melanoma; 104% in the experiment on HCT-15 colon; 98.6% in the experiment with HT29 colon; 106% in the experiment with SNB-75 CNS; 108% in the experiment on SNB-19 CNS. In addition, the growth with U251 CNS was 102%; with PC-3 prostate, 94.5%; in the experiment on SK-MEL-5 melanoma, 102%; in the experiment on UACC-62 melanoma, 105%; with LOX IMVI melanoma, 105%; in the experiment on SK-MEL-28 melanoma, 107%. For the same compound, the growth in the experiment with SK-MEL-2 melanoma was 84.2%.
Regarding `CCc1ccc(CCN2C(=O)c3ccccc3C2=O)nc1`, the growth was 95.8% in the experiment with K-562 leukemia; 102% with MALME-3M melanoma; 98.5% in the experiment on MDA-MB-231 breast; 103% in the experiment on SF-268 CNS; 104% in the experiment on SF-295 CNS; 91.6% with SF-539 CNS. Also, the growth with UACC-257 melanoma was 95.6%; in the experiment on M14 melanoma, 110%; in the experiment with HCT-15 colon, 113%; in the experiment with HT29 colon, 109%; with SNB-75 CNS, 99%; with SNB-19 CNS, 91.7%. In addition, the growth is 103% in the experiment with U251 CNS; 107% with SK-MEL-5 melanoma; 98.6% in the experiment with UACC-62 melanoma; 101% in the experiment with LOX IMVI melanoma; 118% with SK-MEL-28 melanoma.
For `CC1=CC(=O)C(C(C)=Nc2ccccc2Cl)C(=O)O1` (centres undefined), the growth is 105% in the experiment on K-562 leukemia; 123% in the experiment with MALME-3M melanoma; 105% in the experiment with MDA-MB-231 breast; 101% in the experiment on SF-268 CNS; 121% in the experiment on SF-295 CNS; 101% in the experiment on SF-539 CNS. For the same compound, the growth in the experiment on UACC-257 melanoma is -17.3% (active); in the experiment on M14 melanoma, 107%; with HCT-15 colon, 105%; in the experiment on HT29 colon, 101%; in the experiment on SNB-75 CNS, 83.6%; in the experiment with U251 CNS, 103%. The growth in the experiment on SK-MEL-5 melanoma is 120%; in the experiment with UACC-62 melanoma it was 98%; with LOX IMVI melanoma, 83.6%; in the experiment on SK-MEL-28 melanoma, 105%.
